Laboratory results as given in PubChem BioAssay.
The source made the active and inactive calls.

How the values were obtained:
[1] = small molecules captured by biotinylated probe aFSTL3 – biochemical, small-molecule microarray, fluorescence 635/667, stem cell growth factor project, primary screen (AID 1064); settings: higher = more signal;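 further: measures binding of the biotinylated anti-FSTL3 antibody to printed compounds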
[2] = binders from COS7 lysate, DM2A8 probe, primary screen, torsin A project, cell lysate, small-molecule microarray, fluorescence 635/667 (AID 1065); settings: higher = more signal, COS7 lysate expressing mutant human TOR1A
[3] = small molecules captured by biotinylated probe aFGF2 – biochemical, small-molecule microarray, fluorescence 635/667, stem cell growth factor project, primary screen (AID 1067); settings: higher = more signal;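 further: measures binding of biotinylated aFGF2 protein to printed compounds on slides; z-score merges feature fluorescence and signal-to-noise across triplicate slides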
[4] = small molecules captured by biotinylated probe aFGF10 – biochemical, small-molecule microarray, fluorescence 635/667, stem cell growth factor project, primary screen (AID 1071); settings: higher = more signal;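 further: score merges 667 nm spot intensity and signal to noise from triplicate slides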
[5] = target: Neurogenic locus notch homolog protein 2 (Homo sapiens) (UniProt Q04721); assay: small molecules binding Notch2 protein – biochemical, small-molecule microarray, 635 nm fluorescence, stem cell growth factors, primary screen (AID 1073); settings: higher = more signal
[6] = target: Pro-neuregulin-1, membrane-bound isoform (Homo sapiens) (UniProt Q02297); assay: small molecules binding neuregulin-1 protein – biochemical, small-molecule microarray, fluorescence 635/667, psychiatric disease protein project, primary screen (AID 1075); settings: NRG1 binding, 635 nm fluorescence, higher = more signal;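 further: score combines 667 nm spot fluorescence with signal to noise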
[7] = tested on: Neuregulin-1 EGF-like domain; assay: small molecules binding NRG1 EGF domain – biochemical, small-molecule microarray, 635 nm fluorescence, primary screen (AID 1081); settings: higher = more signal;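 further: binding of the protein to compounds printed on small-molecule microarray slides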
[8] = FRG1 expression reporter modulators in myotubes – cell-based, C2C12 myotubes, firefly/Renilla luciferase, luminescence, FRG1 inhibition for FSHD, primary screen (AID 1084); settings: FRG1 promoter luciferase, higher = more signal, called active from +8 up or from −8 down
[9] = small molecules captured by biotinylated probe aFST – biochemical, small-molecule microarray, fluorescence 635/667, stem cell growth factor project, primary screen (AID 1086); settings: higher = more signal;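 further: score merges 667 nm fluorescence with signal-to-noise of each printed compound spot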
[10] = binders of probe aHhip on microarray, primary screen, stem cell growth factor project, biochemical, small-molecule microarray, fluorescence 635/667 (AID 1087); settings: higher = more signal;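 further: score merges spot fluorescence at 667nm with spot signal to noise ratio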
[11] = tested on: PRMT1 (protein arginine N-methyltransferase 1); assay: small molecules binding arginine methyltransferase PRMT1 – biochemical, small-molecule microarray, 635 nm fluorescence, primary screen (AID 1088); settings: higher = more signal;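 further: binding of Prmt1 protein to compounds spotted on small-molecule microarray slides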
[12] = growth effects on S. cerevisiae YJM789 – YJM789 clinical isolate, OD600, 24 h, basal, primary screen (AID 1089); settings: higher = more signal, called active from +8 up or from −8 down;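 further: growth of clinical yeast isolate S. cerevisiae YJM 789 seeded 1000 cells per well; test concentration not given here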
[13] = S. pombe growth modifiers, basal conditions – strain 972, OD600, 24 h, no modulator, primary screen (AID 1090);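 further: basal condition with compound alone and no growth modifier present; test concentration not given here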; settings: S. pombe 972 growth, higher = more signal, called active from +8 up or from −8 down
[14] = budding yeast growth modifiers under rapamycin – strain BY4716, OD600, 96 h, primary screen (AID 1091); further: test concentration not given here; settings: S. cerevisiae BY4716 + rapamycin, higher = more signal, called active from +8 up or from −8 down
[15] = target: Torsin-1A-interacting protein 2 (Homo sapiens) (UniProt Q8NFQ8); assay: small molecules binding lysate-expressed LULL1 – cell lysate, human LULL1 lysate, 635/667 nm fluorescence, primary screen (AID 1092); settings: small-molecule microarray, hLULL1 lysate binding, 635 nm fluorescence; higher = more signal;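 further: probe is lysate of COS7 cells overexpressing human LULL1; score merges per-feature 667 nm fluorescence with signal-to-noise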
[16] = optical density change of DRC41 E. coli – strain DRC41, OD650, 24 h, E. coli filamentation project, primary screen (AID 1093);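 further: MC1000 strain lacking acrAB efflux and sulA so SOS filamentation is blocked; test concentration not given here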; settings: E. coli DRC41 growth, higher = more signal, called active from +8 up or from −8 down
[17] = probe aLefty2 binding to arrayed compounds – biochemical, biotinylated probe, 635/667 nm fluorescence, primary screen (AID 1094); settings: small-molecule microarray, higher = more signal;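 further: score merges spot fluorescence near 667 nm with spot signal-to-noise ratio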
[18] = tested on: Noggin (protein binding on small-molecule microarray); assay: small molecules binding Noggin protein – biochemical, 635/667 nm fluorescence, primary screen (AID 1095); settings: 635 nm fluorescence, higher = more signal;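 further: score merges 667 nm feature fluorescence with signal to noise over triplicate slides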
[19] = target: Neurogenic locus notch homolog protein 3 (Homo sapiens) (UniProt Q9UM47); assay: small molecules binding NOTCH3 protein – biochemical, 635/667 nm fluorescence, primary screen (AID 1096); settings: small-molecule microarray, 635 nm fluorescence, higher = more signal
[20] = probe aEGFR binding to arrayed compounds – biochemical, biotinylated probe, 635/667 nm fluorescence, primary screen (AID 1097); settings: small-molecule microarray, higher = more signal;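 further: probe is a biotinylated anti-EGFR antibody binding compounds printed on slides; score combines fluorescence near 667 nm and signal to noise of each spot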

Chain of Neurogenic locus notch homolog protein 3 (Homo sapiens) (Q9UM47 whole entry, looked up): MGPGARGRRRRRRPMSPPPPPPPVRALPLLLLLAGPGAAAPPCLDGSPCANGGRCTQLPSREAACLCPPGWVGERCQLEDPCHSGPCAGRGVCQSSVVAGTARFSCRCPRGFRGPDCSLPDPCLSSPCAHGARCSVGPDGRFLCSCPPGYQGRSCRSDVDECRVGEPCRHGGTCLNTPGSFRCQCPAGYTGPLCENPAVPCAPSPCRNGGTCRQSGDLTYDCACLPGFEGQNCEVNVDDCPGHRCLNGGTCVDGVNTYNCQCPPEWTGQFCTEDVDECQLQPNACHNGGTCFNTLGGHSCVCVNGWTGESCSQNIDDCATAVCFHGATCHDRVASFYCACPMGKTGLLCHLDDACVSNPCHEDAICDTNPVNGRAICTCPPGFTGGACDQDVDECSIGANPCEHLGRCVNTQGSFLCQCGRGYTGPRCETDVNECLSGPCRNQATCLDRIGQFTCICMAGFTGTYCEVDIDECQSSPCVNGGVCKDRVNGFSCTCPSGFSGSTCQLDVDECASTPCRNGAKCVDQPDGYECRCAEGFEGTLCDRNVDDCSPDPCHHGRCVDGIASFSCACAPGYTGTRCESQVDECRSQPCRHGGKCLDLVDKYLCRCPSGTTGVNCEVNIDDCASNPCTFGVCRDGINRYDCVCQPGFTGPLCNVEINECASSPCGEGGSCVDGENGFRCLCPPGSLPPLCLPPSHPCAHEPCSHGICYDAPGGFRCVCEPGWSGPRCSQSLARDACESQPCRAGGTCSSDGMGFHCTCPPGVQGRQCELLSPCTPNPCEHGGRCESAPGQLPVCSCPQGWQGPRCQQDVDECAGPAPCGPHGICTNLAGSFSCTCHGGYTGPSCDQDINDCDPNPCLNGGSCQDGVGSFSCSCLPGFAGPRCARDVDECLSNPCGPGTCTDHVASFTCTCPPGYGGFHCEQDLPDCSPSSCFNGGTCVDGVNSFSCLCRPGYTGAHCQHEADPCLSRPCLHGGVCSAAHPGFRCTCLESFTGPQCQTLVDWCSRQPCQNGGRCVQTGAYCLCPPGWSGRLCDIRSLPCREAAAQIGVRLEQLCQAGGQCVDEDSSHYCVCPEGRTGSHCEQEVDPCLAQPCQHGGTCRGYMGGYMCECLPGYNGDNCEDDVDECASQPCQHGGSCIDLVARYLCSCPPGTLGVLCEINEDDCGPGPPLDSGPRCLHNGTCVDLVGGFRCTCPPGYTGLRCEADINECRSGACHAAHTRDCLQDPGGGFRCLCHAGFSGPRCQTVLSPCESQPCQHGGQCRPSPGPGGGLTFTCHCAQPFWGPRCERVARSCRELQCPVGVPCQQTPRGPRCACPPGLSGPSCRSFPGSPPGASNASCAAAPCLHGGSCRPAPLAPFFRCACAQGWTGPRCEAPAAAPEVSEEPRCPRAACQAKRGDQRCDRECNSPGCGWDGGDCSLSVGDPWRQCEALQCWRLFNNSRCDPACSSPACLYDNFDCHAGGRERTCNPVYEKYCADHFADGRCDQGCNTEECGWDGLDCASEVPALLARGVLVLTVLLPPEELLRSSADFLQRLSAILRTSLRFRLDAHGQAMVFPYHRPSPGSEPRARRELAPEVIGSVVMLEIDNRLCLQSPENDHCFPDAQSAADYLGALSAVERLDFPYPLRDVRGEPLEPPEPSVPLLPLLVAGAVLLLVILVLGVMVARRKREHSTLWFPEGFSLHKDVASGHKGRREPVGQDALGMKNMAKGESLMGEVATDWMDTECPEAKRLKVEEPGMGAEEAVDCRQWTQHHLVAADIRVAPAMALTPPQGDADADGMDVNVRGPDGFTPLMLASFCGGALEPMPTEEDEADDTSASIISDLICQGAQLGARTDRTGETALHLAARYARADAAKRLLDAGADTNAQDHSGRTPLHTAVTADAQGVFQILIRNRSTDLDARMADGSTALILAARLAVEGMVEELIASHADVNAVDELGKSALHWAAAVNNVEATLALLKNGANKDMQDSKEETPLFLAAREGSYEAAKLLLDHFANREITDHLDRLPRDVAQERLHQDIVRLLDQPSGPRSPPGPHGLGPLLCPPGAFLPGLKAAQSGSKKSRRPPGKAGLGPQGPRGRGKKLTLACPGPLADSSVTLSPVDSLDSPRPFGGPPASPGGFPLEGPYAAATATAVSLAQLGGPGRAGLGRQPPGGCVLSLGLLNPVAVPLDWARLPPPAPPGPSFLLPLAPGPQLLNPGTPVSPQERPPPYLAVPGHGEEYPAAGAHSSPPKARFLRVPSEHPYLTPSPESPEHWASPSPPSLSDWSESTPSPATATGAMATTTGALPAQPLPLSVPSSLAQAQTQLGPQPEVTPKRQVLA
Chain of Neurogenic locus notch homolog protein 2 (Homo sapiens) (Q04721 whole entry, looked up, canonical isoform): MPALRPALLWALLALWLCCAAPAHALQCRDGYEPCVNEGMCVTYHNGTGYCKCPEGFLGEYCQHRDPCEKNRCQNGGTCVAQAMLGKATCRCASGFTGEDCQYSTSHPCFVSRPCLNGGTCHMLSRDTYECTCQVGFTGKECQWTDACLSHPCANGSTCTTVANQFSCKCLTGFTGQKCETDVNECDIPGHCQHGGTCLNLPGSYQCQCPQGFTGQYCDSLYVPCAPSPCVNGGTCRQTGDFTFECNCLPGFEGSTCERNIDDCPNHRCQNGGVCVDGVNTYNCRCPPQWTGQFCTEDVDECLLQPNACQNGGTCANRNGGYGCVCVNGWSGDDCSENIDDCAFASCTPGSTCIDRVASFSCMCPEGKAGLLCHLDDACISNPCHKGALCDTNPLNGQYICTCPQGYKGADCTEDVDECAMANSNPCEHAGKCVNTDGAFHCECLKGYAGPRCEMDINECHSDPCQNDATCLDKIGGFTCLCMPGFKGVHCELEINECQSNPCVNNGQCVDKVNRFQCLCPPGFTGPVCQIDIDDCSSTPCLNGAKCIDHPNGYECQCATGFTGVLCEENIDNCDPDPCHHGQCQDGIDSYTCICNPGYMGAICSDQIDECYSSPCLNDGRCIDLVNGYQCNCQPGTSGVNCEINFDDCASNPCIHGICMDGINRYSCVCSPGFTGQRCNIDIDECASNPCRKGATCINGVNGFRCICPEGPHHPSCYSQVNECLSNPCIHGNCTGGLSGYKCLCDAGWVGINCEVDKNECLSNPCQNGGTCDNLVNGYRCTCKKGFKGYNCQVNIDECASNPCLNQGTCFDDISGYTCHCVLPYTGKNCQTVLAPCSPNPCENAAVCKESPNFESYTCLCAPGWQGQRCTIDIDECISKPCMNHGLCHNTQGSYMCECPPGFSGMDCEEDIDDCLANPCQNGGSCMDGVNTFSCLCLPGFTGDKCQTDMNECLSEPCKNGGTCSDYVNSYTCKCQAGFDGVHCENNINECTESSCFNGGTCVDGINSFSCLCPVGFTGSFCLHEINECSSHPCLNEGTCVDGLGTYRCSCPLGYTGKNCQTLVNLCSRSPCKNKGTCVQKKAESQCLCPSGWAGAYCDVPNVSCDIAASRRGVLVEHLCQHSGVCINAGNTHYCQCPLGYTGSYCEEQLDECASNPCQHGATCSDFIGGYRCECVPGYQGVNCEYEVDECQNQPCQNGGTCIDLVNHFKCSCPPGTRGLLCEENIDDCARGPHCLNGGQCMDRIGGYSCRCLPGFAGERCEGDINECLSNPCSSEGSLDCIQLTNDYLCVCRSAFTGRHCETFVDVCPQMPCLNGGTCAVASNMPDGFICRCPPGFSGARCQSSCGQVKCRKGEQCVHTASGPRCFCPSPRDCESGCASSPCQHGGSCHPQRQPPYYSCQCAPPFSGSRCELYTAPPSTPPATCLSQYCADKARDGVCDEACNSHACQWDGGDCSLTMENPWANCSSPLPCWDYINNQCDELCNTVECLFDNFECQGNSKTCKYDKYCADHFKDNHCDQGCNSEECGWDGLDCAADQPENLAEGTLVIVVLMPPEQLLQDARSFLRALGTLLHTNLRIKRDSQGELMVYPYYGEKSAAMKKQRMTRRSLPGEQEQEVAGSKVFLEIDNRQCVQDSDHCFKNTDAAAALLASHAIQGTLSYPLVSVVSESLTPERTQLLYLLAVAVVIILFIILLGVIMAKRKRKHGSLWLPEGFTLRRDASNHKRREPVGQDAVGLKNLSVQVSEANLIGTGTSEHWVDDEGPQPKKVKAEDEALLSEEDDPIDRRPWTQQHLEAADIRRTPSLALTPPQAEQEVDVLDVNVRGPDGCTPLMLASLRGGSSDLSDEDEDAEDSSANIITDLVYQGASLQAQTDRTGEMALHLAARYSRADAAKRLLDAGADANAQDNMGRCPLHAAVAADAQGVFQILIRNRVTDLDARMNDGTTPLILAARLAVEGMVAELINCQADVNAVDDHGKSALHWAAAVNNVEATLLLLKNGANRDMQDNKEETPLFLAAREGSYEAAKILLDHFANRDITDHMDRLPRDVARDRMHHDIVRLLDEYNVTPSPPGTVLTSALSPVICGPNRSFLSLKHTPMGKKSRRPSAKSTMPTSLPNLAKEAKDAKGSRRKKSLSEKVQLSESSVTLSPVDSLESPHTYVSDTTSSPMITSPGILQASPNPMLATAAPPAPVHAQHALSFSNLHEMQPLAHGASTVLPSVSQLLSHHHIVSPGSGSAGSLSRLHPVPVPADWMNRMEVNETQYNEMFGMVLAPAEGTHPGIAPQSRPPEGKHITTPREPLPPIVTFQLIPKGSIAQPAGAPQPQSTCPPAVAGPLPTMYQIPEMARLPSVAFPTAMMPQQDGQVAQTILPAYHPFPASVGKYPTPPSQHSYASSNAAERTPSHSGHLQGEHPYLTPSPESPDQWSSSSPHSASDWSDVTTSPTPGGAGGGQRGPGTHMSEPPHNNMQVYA

Row | SMILES | composite z-score [1] | composite z-score [2] | composite z-score [3] | composite z-score [4] | composite z-score [5] | composite z-score [6] | composite z-score [7] | z-score [8] | composite z-score [9] | composite z-score [10] | composite z-score [11] | z-score [12] | z-score [13] | z-score [14] | composite z-score [15] | z-score [16] | composite z-score [17] | composite z-score [18] | composite z-score [19] | composite z-score [20]
1 | C[N+](C)(C)CCCCNC(=O)[C@H]1C[C@H]2C(=O)NCC(=O)N2[C@H]1c1ccc(O)cc1 | -0.392 | 1.83 | -0.0466 | 1.12 | 0.943 | 0.584 | 1.38 | 0.0635 (inactive) | 0.383 | -0.156 | 1.46 | -0.826 (inactive) | 0.0918 (inactive) | -1.71 (inactive) | 1.84 | 0.509 (inactive) | 0.0823 | 2.01 | 1.04 | 0.154
2 | NC(=O)NCC#Cc1ccc2c(c1)[C@]1(C(=O)N2)[C@H](c2ccc(OCCO)cc2)N2[C@H](c3ccccc3)[C@H](c3ccccc3)OC(=O)[C@H]2[C@@H]1C(=O)N1CCN(c2ncccn2)CC1 | -0.584 | 0.936 | -0.0767 | 0.766 | 0.0776 | 0.29 | -0.178 | 0.565 (inactive) | -0.194 | -0.0564 | 1.34 | 1.77 (inactive) | 0.494 (inactive) | 4.43 (inactive) | 1.6 | 1.31 (inactive) | -0.0933 | 1.63 | 0.772 | -0.15
3 | COc1ccc([Si](C)(C)[C@H]2[C@H](CC(=O)N3CCC[C@H]3CO)O[C@@]3(C(=O)N(Cc4ccc(N5C(=O)c6cccc7cccc5c67)cc4)c4ccccc43)[C@@H]2C)cc1 | -0.276 | 0.623 | -0.071 | 0.751 | 0.517 | 0.916 | 0.804 | -4.19 (inactive) | 0.361 | -0.221 | 1.54 | -0.631 (inactive) | 0.363 (inactive) | -0.403 (inactive) | 2.5 | 0.965 (inactive) | -0.057 | 1.11 | 1.13 | 0.0333
4 | CN(C)C(=O)[C@]1(Cc2ccccc2N=[N+]=[N-])N=C(c2ccc(OCCCO)cc2)O[C@@H]1c1ccccc1CN=[N+]=[N-] | -0.144 | 0.937 | 0.122 | 0.794 | 1.51 | 1.8 | 1.19 | 0.643 (inactive) | 0.745 | -0.0994 | 1.5 | -2.13 (inactive) | -0.393 (inactive) | 0.545 (inactive) | 3.51 | 0.35 (inactive) | 0.0262 | 0.821 | 1.02 | -0.0509
5 | CN(C)C(=O)[C@@]1(Cc2ccccc2N=[N+]=[N-])N=C(c2ccc(OCCCO)cc2)O[C@H]1c1ccccc1N=[N+]=[N-] | 0.982 | 1.2 | 0.125 | 0.765 | 1.51 | 1.46 | 0.73 | -0.325 (inactive) | 1.53 | 0.28 | 1.56 | 0.506 (inactive) | -2.68 (inactive) | 3.01 (inactive) | 2.87 | 0.239 (inactive) | 0.505 | 0.126 | 1.06 | 0.387
6 | COC(=O)c1ccc(OC)c(/C=C\CC(CCc2ccccc2)OC(=O)c2ccncc2)c1 (stereo not given) | 0.233 | 0.767 | -0.22 | -0.293 | -0.714 | -0.0697 | 0.0883 | -2.63 (inactive) | -0.432 | -0.146 | -0.0105 | -0.272 (inactive) | -1.34 (inactive) | 3.39 (inactive) | 0.673 | 0.162 (inactive) | 0.0224 | 1.88 | -0.169 | -0.195
7 | CC1(C)[C@@H]2CC(C(O)C3C=CC4C(=O)N(c5ccccc5)C(=O)C4N3Nc3ccccc3F)=C[C@@H]1C2 (stereo not given in full) | -0.168 | 0.159 | -0.0092 | 1.03 | 1.54 | 1.28 | 1.14 | -3.65 (inactive) | 0.955 | -0.228 | 1.53 | -0.601 (inactive) | 0.5 (inactive) | -0.382 (inactive) | 3.19 | -0.117 (inactive) | 0.155 | 0.791 | 1.06 | 0.0066
8 | C=CCN1C(=O)[C@@]2(O[C@@H](CCn3cc([C@H](O)c4ccccc4)nn3)[C@H]([Si](C)(C)c3ccc(OC)cc3)[C@H]2C)c2cc(NC(=O)c3ccc(OC)cc3)ccc21 | 0.027 | 0.321 | 0.0084 | 0.0737 | 0.147 | 0.56 | 0.531 | -1.36 (inactive) | 0.101 | 0.185 | 0.948 | 1.05 (inactive) | 0.0445 (inactive) | 0.7 (inactive) | 1.72 | 0.859 (inactive) | -0.0615 | 0.551 | 0.422 | -0.0564
9 | COc1ccc([Si](C)(C)[C@@H]2[C@@H](CCO)O[C@]3(C(=O)N(Cc4cccc(N5C(=O)COc6ccccc65)c4)c4ccccc43)[C@H]2C)cc1 | 0.0857 | -0.183 | -0.072 | 0.492 | 0.0822 | 1.18 | 0.818 | -1.22 (inactive) | -0.287 | -0.164 | 0.896 | 3.01 (inactive) | 1.09 (inactive) | 36.8 (active) | 1.61 | 0.685 (inactive) | -0.124 | -0.142 | 0.528 | -0.0864
